Bioassay records as filed in PubChem.
In the library only some 4.1% were active in any assay of this set; here they are far more common.
tim10-1 inh: growth inhibitors of tim10-1 mutant yeast. S. cerevisiae tim10-1 ts strain growth, BacTiter-Glo, 24 h. inhibition, % at 20 µM. hit rate 2.2% among 330,000;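 active = inhibition of at least 40%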;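 also: mutant grown at 25 °C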
tim23-1 inh: tim23-1 yeast growth inhibition; S. cerevisiae tim23-1 growth, BacTiter-Glo luminescence, 24 h; inhibition, % at 20 µM; hit rate 1.3% among 330,000; AID 463212;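 active = growth inhibition of the mutant yeast at or above 50%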;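 also: temperature-sensitive mutant grown at 25 °C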
TIM10 inh: inhibits growth of TIM10 yeast strain; hit rate 1.4% among 330,000; S. cerevisiae TIM10 strain growth, BacTiter-Glo luminescence, 24 h; inhibition, % at 10 µM;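 active = inhibition of 40% or more at the single tested concentration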;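 also: wild-type TIM10 isogenic control strain grown at permissive 25 °C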
NALP3 yeast inh: blocks the NALP3 inflammasome reconstituted in yeast; Yeast reconstituted NLRP3/ASC/caspase-1, beta-gal luminescence, 24 h; inhibition, % at 10 µM; hit rate 0.39% among 330,000;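 active = inhibition of 50% or more; inactive = inhibition below 50%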
NALP1 yeast inh: inhibitors of NALP1 inflammasome in yeast; S. cerevisiae NALP1/ASC/caspase-1 growth, X-gal OD620, 72 h; inhibition, % at 10 µM; hit rate 0.61% among 280,000; in the data active = inhibition mostly above about 24%, no sharp cut-off; inactive = mostly below about 32%
PfHsp90 yeast 2: growth inhibition of yeast expressing Plasmodium Hsp90; AID 504621; hit rate 0.32% among 310,000; inhibition, % at 9.4 µM; S. cerevisiae expressing PfHsp90, BacTiter-Glo ATP, 48 h; yeast lacking PDR1 and PDR3 efflux regulators;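 active = every replicate shows inhibition above about 80%, whatever the replicate mean, limit read from the data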
Hits are given with their value; n = inactive; x = no result shown; ! = a repeat was not active.

SMILES	tim10-1 inh	tim23-1 inh	TIM10 inh	NALP3 yeast inh	NALP1 yeast inh	PfHsp90 yeast 2
CCOC(=O)/C(C#N)=C/c1cn(CCOc2ccccc2)c2ccccc12	n	n	n	n	n	n
O=C(N/N=C/c1cc(Cl)ccc1O)c1ccc(Br)cc1	x	x	x	x	45.7	n
CCOCCCn1c(=S)[nH]c2cc(C(=O)NCCCN(CC)CC)ccc2c1=O	n	n	n	n	n	n
CCN1CCN(CCCNC(=O)c2ccc(/C=C3/Sc4ccccc4N(Cc4ccccc4F)C3=O)cc2)CC1	n	n	n	n	n	n
Cn1ncc(S(=O)(=O)Cc2ccccc2)c(Cl)c1=O	n	n	n	n	108	n
CN(C)CCCN(C(=O)c1ccc2c(c1)CCCC2)c1nc2ccc(Cl)cc2s1	n	n	n	n	82.3	n
Cc1cccc(OCC(=O)NCc2ccc(F)cc2)c1	n	n	n	n	n	n
Fc1ccc(Nc2ccnc(Nc3ccc(F)cc3)n2)cc1	n	n	n	n	84	n
COc1ccc(Cl)cc1NC(=O)Cn1c(C)csc1=O	n	n	n	n	x	n
CC(C)Sc1nc(N2CCOCC2)c2c(c1C#N)CC(C)(C)SC2	n	n	n	n	36	n
Oc1c(C=Nc2ccc(Cl)cn2)sc2ccccc12	n	n	n	n	n	n
Nc1cc(-c2ccc(Br)cc2)nn1Cc1ccccc1	x	x	x	x	n	n
COc1ccc(NC(=O)CSc2ccc3c(c2)OCCO3)cc1S(N)(=O)=O	n	n	n	n	x	n
COc1ccccc1C(=O)COC(=O)Cc1c[nH]c2ccccc12	n	n	n	n	x	x
Cc1ccc(NC(=O)N2CCCC2)cc1Cl	n	n	n	n	38	n
COc1ccccc1NS(=O)(=O)c1cc(C(=O)NCC(C)(C)N2CCOCC2)ccc1C	n	n	n	n	x	n
CCOC(=O)N1CCN(c2c(NCCCN(CC)CC)c(=O)c2=O)CC1	n	n	n	n	45	n
CCOc1cc(CNCc2ccncc2)cc(Br)c1OCc1ccc(F)cc1	n	n	n	n	51	n
CC(C)COc1ccc(-c2nn(-c3ccccc3)cc2CO)cc1	n	n	n	n	n	n
N#Cc1ccccc1S(=O)(=O)N1CCN(C(=O)[C@H](Cc2ccccc2)NC(=O)c2ccco2)CC1	n	n	n	n	x	n
COc1ccc(C(=O)N(Cc2sccc2C)C2CCS(=O)(=O)C2)cc1 (stereo not drawn)	n	n	n	n	26	n
CC(=O)c1nc2ccccc2n1S(=O)(=O)c1ccc(C)cc1	n	n	n	n	28	n
Cc1ccc(-c2nn3c(C)nnc3c3ccccc23)cc1S(=O)(=O)NCCO	n	n	n	n	n	n
COc1ccc(N/N=C(\C#N)C(N)=O)cc1	n	n	n	n	n	n
COc1ccccc1/C=C/C(=O)c1ccc(Cl)cc1	n	n	n	n	n	n
SMILES	tim10-1 inh	tim23-1 inh	TIM10 inh	NALP3 yeast inh	NALP1 yeast inh	PfHsp90 yeast 2
CCN1CCN(CCCNC(=O)Cn2cc3c(n2)CCCC3)CC1	n	n	n	n	44	n
Nc1cc2c(cc1[N+](=O)[O-])-c1ccccc1C2=NO	x	x	x	x	x	128
COc1ccc(OC)c(N=C2C(=O)Nc3ccccc32)c1	n	n	n	n	n	x
CC(C)c1nnc(NC(=O)COc2ccc3c(c2)OCO3)s1	n	n	n	n	30	n
c1ccc(CCNc2c3c(nc4ncnn24)CCC3)cc1	n	n	n	n	25	n
Nc1ccc(C(=O)c2cccs2)cc1	n	n	n	n	48	n
COc1ccc(-c2cc(C3CCN(CC(O)C(F)(F)F)CC3)[nH]n2)cc1 (stereo not drawn)	n	n	n	n	n	n
CC1OC(CC(=O)O)CC2=C1C(=O)c1c(O)cccc1C2=O (stereo not drawn)	x	x	x	x	x	106
Oc1ccc(C=NNc2nc3ccccc3s2)c(O)c1	x	x	x	x	x	n
COc1ccccc1NC(=O)c1ccc(NC(=O)CN2C(=O)CN(C)C2=O)cc1	n	n	n	n	n	x
O=C(CCc1ccccc1)N=C1SC2CS(=O)(=O)CC2N1c1ccccc1F (stereo not drawn)	n	n	n	n	n	n
CC1(C)C(C(=O)OCC(Cl)(Cl)Cl)N2C(=O)C(NC(=O)Cc3ccccc3)C2S1=O (stereo not drawn)	n	n	n	n	n	n
Cc1ccc(C(=O)O)cc1N=Cc1cc(Br)cc(Br)c1O	x	x	x	x	70	107
COc1ccccc1NS(=O)(=O)CC12CCC(CC1=O)C2(C)C (stereo not drawn)	n	n	n	n	42	n
O=C(CCc1nc2ccccc2[nH]c1=O)OCC(=O)c1cccc2ccccc12	x	x	x	x	36.1	x
O=C(NC(c1ccc(Cl)cc1)c1cc(Cl)c2cccnc2c1O)c1cccnc1 (stereo not drawn)	x	x	x	x	n	102
Cc1cc(C)cc(NC(=O)CSc2nnc(-c3cc(C)[nH]n3)n2N)c1	n	n	n	n	n	n
Cc1n[nH]c(C)c1S(=O)(=O)N1CCc2ccccc2C1	n	n	n	n	n	n
O=C(Nc1ccc(F)cc1)N1CCN(C(=O)C2CCCO2)CC1 (stereo not drawn)	n	n	n	n	34	n
NS(=O)(=O)c1ccc(NC(=O)Cc2cccs2)cc1	n	n	n	n	n	n
CCC(=O)NCCCOc1ccccc1	n	n	n	n	27	n
COC(CNC(=O)c1ccc(CS(=O)(=O)c2c(Cl)cccc2Cl)o1)OC	n	n	n	n	n	n
CSc1nn(-c2ccc(C(=O)OC(C(=O)NC(N)=O)C(C)C)cc2)c(=S)s1 (stereo not drawn)	n	n	n	n	38	n
Cc1c(CCCl)c(Cl)n2c(nc3ccccc32)c1C#N	x	x	x	x	x	103
Cc1ccc(OCCCCN(C)Cc2ccccc2)c(Br)c1	n	n	n	n	51	n
COCCNS(=O)(=O)c1cccn1-c1ncc(C(F)(F)F)cc1Cl	n	n	n	n	40	n
CC(=O)Nc1ccc(OCc2cccc3ccccc23)cc1	n	n	n	n	29	n
CCOC(=O)c1c(C)n(C)c2ccc(OC)c([N+](=O)[O-])c12	n	n	n	n	22.1	n
COc1ccc(-n2ccc(=O)c(C(=O)O)n2)c(OC)c1	n	n	n	n	n	n
COc1ccc(NC(=O)N(C)C[C@H]2Oc3ccc(NS(=O)(=O)c4c(C)noc4C)cc3C(=O)N([C@H](C)CO)C[C@@H]2C)cc1	n	n	n	n	x	n
